Compounds without any hit were thinned out: in the full panel of roughly 83,000, 20% have a hit.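 48-hour exposure, single concentration, 96-well plates; percent growth endpoint where 0 means no net growth. Active: below 10.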 Unmarked numbers belong to inactive results. Active and inactive are the calls of the source.
The compounds below were run on NCI-H322M lung (assay: NCI-60 one-dose screen, 48 h (100 = growth as untreated, 0 = no growth, -100 = all killed)). Conditions: 10 µM unless noted.
Protocol: Growth inhibition of the NCI-H322M human Non-Small Cell Lung tumor cell line is measured as a screen for anti-cancer activity. Cells are grown in 96 well plates and exposed to the test compound for 48 hours. Compounds are tested at a single concentration, which is 10^-5 M for most compounds. The reported endpoint is percent growth (GI% or GIPRCNT), where numbers from 0 - 100% represent growth inhibition, and numbers from -100% - 0 represent cell death. For example, a value of 40 represents 60% growth inhibition. A value of 0 means no net growth occurred over the course of the experiment. A value of -40 indicates 40% of cells at the beginning of the experiment died by the end of the experiment. A value of -100 means all cells are dead at the end of the experiment.
NCI-60 Human Tumor Cell Lines Screen was performed using the standard one-dose NCI protocol, which is described in more detail at https://dtp.cancer.gov/discovery_development/nci-60/default.htm.
Compounds with GIPRCNT values below 10 were considered active. Activity score was based on GIPRCNT using the following formula: […]
Score is 0 for GIPRCNT values of 100 or above, 50 for GIPRCNT values of 0, and 100 for GIPRCNT values of -100.
`Cc1ccc(C(=O)c2oc3ccc4c(C)cc(=O)oc4c3c2C)cc1` showed a growth of 63.1%. Work on `CC(=O)SC1CC(=O)C=C2CCC3C4CCC(=O)OC4(C)CCC3C21C` (stereo not given) yielded a growth of 120%. In the case of `O=C(N/N=C/c1ccccc1O)C(=O)Nc1ccc(F)cc1`, the growth was 26.6%. For `Cc1ccc2c(n1)C(=O)C(Oc1ccc(Br)cc1)=CC2=O`, the growth was 99.6%. In the case of `CC(=O)Nc1nc2c(s1)CCc1c-2cn(S(=O)(=O)c2ccccc2)c1-c1ccccc1`, the growth was 79.4%. Compound `CCCCc1c(CCC)c(=N)c2ccccc2n1C` has a growth of 85.3%. Work on `O=c1c2cc(F)ccc2sc2c(NCCN3CCCC3)nc3ccccc3c12` yielded a growth of 69%. `COC(=O)/C(CCC=C(C)C)=C1\[C@@H](OC(C)=O)C[C@@]2(C)[C@H]1C[C@@H](O)[C@H]1[C@@]3(C)CC[C@H](NCCO)[C@@H](C)[C@@H]3CC[C@@]12C` gave a growth of 101%. `CCN(CC)CCCNc1ccnc2cc3ccccc3cc12` showed a growth of 76%. `NCCOc1ncccc1/C=C1\c2ccccc2-c2ccc([N+](=O)[O-])cc21` was tested, and the growth was -23.4% (active). Compound `COc1ccc(-c2cn3c(C(=O)Nc4ccccc4Cl)c(-c4ccccc4)c4c3n2CCCC4)cc1` has a growth of 102%. `NC1C(N)C(N)C1N` (stereo not given) gave a growth of 99.7%. `CNCCNc1nc2ccccc2c2c(=O)c3cc(F)ccc3sc12` showed a growth of 42.4%. With `COc1nc2c(c(=O)n1C)N=C1c3ccccc3C(=O)C1C(c1ccccc1)N2` (stereo not given) the growth was 104%. `CCOC(=O)c1c2c(n3cccc(Cl)c13)C(=O)c1ncccc1C2=O` gave a growth of 26.5%. Compound `COc1cc(CNC(=O)Cc2ccccc2)ccc1OCc1cn(-c2ccc(F)cc2)nn1` has a growth of 103%. In the case of `Cn1nc(C(F)(F)F)c(-c2ccc(Cl)c(C(F)(F)F)c2)c1-c1ccc(OCc2ccc(Cl)cc2)cc1O`, the growth was 18.1%. `FC(F)(F)c1cccc(Nc2nc(-c3ccccc3)nc3ncccc23)c1` showed a growth of 87.8%. Compound `CC(=S)NC(=O)C(=O)/C=C1/NC(=O)C(=O)S1` has a growth of 105%. Work on `CCOC(=O)C1=CN(C)C=C(C(=O)OCC)C1c1cc(Br)c(OCC)c(OC)c1` yielded a growth of 98.6%. `Cc1nn(-c2nc3ccccc3[nH]2)c2c1C(c1ccc(OCC(N)=O)cc1)CC(=O)N2` (stereo not given) showed a growth of 105%. For `Nc1ccc(C2c3ccccc3Oc3ccccc32)cc1`, the growth was 99.8%. `O=c1oc2ccc(Cl)cc2c(=O)n1-c1ccc(Cl)cc1F` was tested, and the growth was 4.88% (active). `COc1cc(/C=C2\CN(S(=O)(=O)c3ccccc3)C/C(=C\c3cc(CN4CCCC4)c(O)c(OC)c3)C2=O)cc(CN2CCCC2)c1O` gave a growth of 21.4%. With `C#CCn1cc(C=C2C(=O)N(C)C(=O)N(C)C2=O)c2cc(Cl)ccc21` the growth was 102%. `O=c1nc2sc3nc4ccccc4cc3cc-2s1` showed a growth of 106%. In the case of `O=C(NC1CCN(Cc2ccccc2)CC1)c1cc2nc(-c3ccc(Cl)s3)cc(C(F)(F)F)n2n1`, the growth was 113%. `CN1CCN(Cc2ccc(C(=O)Nc3cncc(C#Cc4cnc(N)c5ccccc45)c3)cc2C(F)(F)F)CC1` was tested, and the growth was -31.5% (active). `CN(C)c1ccc(/C=C/c2ccnc3c(O)cccc23)cc1` showed a growth of 28.7%. `COc1ccccc1CNC(=O)C1c2ccccc2C(=O)N(CC(C)C)C1c1cccs1` (stereo not given) showed a growth of 69.8%. With `COc1ccc(C)c2sc(N(Cc3cccnc3)C(=O)c3ccc(C#N)cc3)nc12` the growth was 6.37% (active). `O=c1oc2ccc(-c3ccc(F)cc3F)cc2c(=O)n1-c1cccc(C(F)(F)F)c1` was tested, and the growth was 4.41% (active). For `Cc1cc(OC(=O)c2ccc([N+](=O)[O-])cc2)nc2[nH]c(=O)sc12`, the growth was 110%. For `O=C(Nc1ccc(Cl)cc1F)c1cc(F)ccc1O`, the growth was 8.54% (active). `CN1C(=O)N(C)C2C1NN=c1s/c(=C\c3c[nH]c4ccccc34)c(=O)n12` (stereo not given) was tested, and the growth was 50.4%. `Cc1cc(Br)c(N)c(Br)c1` showed a growth of 105%. Compound `CC1=C(CC(=O)c2cccc([N+](=O)[O-])c2)C(=O)c2ccccc2C1=O` has a growth of 68.7%. For `COc1cc(C2C(C#N)=C(N)OC3=C2C(=O)c2ccccc2C3=O)cc(OC)c1O` (stereo not given), the growth was 47.7%. `CC(C)(C)c1ccc(C2CC(=O)C3=C(C2)Nc2ccccc2N(C(=O)c2ccccc2Cl)C3c2ccc(F)cc2)cc1` (stereo not given) was tested, and the growth was -9.78% (active). In the case of `Cc1ccc2[nH]c(=O)cc(-n3nncc3Cn3c4ccccc4c4ccccc43)c2c1`, the growth was 97.6%.

From PubChem BioAssay (NCI)
